Source: PubChem (National Center for Advancing Translational Sciences (NCATS))
Sampled rows, rich in hits. Any-hit rate of the full collection: about 2.6%.
TRPV1 ag: agonists of human vanilloid receptor 1 (TRPV1) | Q8NER1 | TRPV1-expressing cells, Fluo-8 calcium influx, agonist mode | activation, % at 8.33 µM | actives 0.19% (n = 320,000) | AID 540275; in the data active = activation above about 80%; inconclusive = between about 30% and that limit; note: 0% is about no effect
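Cells expressing TRPV1 were dye-loaded with Fluo-8 and read kinetically: 10 s baseline, 3 min after compound (agonist portion), then 2 min after EC20 capsaicin (allosteric enhancer portion). Calcium-bound dye fluorescence at 480/520 nm.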
KCNH2 WT inh: KCNH2 (human, wildtype) channel inhibition | actives 0.37% (n = 340,000) | U2OS, BacMam KCNH2, thallium flux FluxOr; hits give low values | Q12809 | AID 720551 | activity change, % at 1.84 µM;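 active = maximum activity change below -70%; inconclusive = maximum activity change between -70% and -50%; inactive = maximum activity change above -50%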; note: % is set by controls: 0 for no effect and ±100 for the full control effect
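U2OS cells transduced with wild-type KCNH2 virus are loaded with FluxOr dye for 45 min, and thallium flux is measured in kinetic reads before and after stimulation buffer. Rate constants are normalized to DMSO controls.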
KCNH2 3.1 inh: inhibitors of human KCNH2 3.1 potassium channel isoform; U2OS KCNH2 3.1, thallium flux FluxOr; hits give low values; activity change, % (tested at about 1.8 µM); actives 0.95% (n = 340,000); AID 720553;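 active = maximum activity change below -70%; inconclusive = maximum activity change from -70% to -50%; inactive = maximum activity change above -50%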;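 note: thallium influx rate constant from kinetic fluorescence after stimulation buffer; % is set by controls: 0 for no effect and ±100 for the full control effect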
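Thallium flux via FluxOr fluorescence (Red40 quencher, 45 min loading) in U2OS cells virally expressing the KCNH2 3.1 isoform (1.77 x 10^8 /mL virus, overnight at 37 C). Rate constants from 2-min kinetic reads post-stimulation, normalised to positive and negative controls.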
TRPV1 PAM: enhances activation of the human vanilloid receptor TRPV1 | TRPV1-expressing cells, Fluo-8 calcium influx, capsaicin EC20 potentiation | potentiation, % at 8.33 µM | actives 0.02% (n = 320,000) | AID 540277; in the data active = potentiation above about 80%; inconclusive = between about 30% and that limit; note: 0% is about no effect
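TRPV1-expressing cells were cultured overnight at 35.5C and loaded with Fluo-8 calcium dye for 40 to 90 min at room temperature. After a 10 s baseline, compound was added and calcium influx was read kinetically for 3 min (ex 480/em 520 nm).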
ClpP mod: qHTS Assay for Activators of ClpP; ATP-dependent Clp protease proteolytic subunit (Bacillus subtilis (strain 168)), P80244; purified B. subtilis ClpP, FRET peptide cleavage, 20 min; Potency, µM (series often up to 57.5 µM), without a hit: at the top dose activity change, negative = active; actives 1.9% (n = 340,000); AID 651965, 2013; active = well fitted falling curve with a large enough effect; inconclusive = small, poorly fitted or top-dose-only effect; inactive = no such curve, though single readings can be large or run the other way; note: potency is the fitted concentration of half-maximal effect; the source files actives as falling curves though it sought activators and does not explain the sign; nearly all actives have a fitted effect of over 65% in size
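Buffer: 100 mM Tris/HCl pH8, 100 mM KCl, 0.05% low protease BSA, 2.5% glycerol, 0.01% Tween-20. ClpP 10 microg/mL final; 20 min RT; delta FRET normalized to ADEP and DMSO controls.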
p53 reactivation: restores transcriptional activity of mutant p53. H1299 p53-A138V BP100-luciferase reporter, luminescence, 24 h. Potency, µM (titrated, usually from 92.2 µM), inactives show top-dose activity change, positive = activation, usual class: activators. actives 0.063% (n = 320,000); active = well fitted activation curve with a large enough effect; inconclusive = small, poorly fitted or top-dose-only effect; inactive = no such curve, though single readings can be large or run the other way; note: potency is the fitted concentration of half-maximal effect; % of control where 0% means no effect; nearly all actives have a fitted effect of over 45% in size
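p53-null H1299 cells stably carrying temperature-sensitive p53-A138V and a BP100-luciferase reporter were pinned with compounds (4-point, 1:5 series) and held 24 hrs at 37 deg C. Luminescence was read 10 min after detection reagent.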
Starred values were filed as active, the others as inactive; ! = a repeat was not active.

COc1ccc(Br)cc1S(=O)(=O)Nc1cc(-c2cn3ccccc3n2)ccc1C was read as ClpP mod 17.8µM*.
For CCOC(=O)c1c(C2COc3ccccc3O2)csc1NC(=O)c1ccccc1 (stereo not drawn) the results were TRPV1 ag -0.2, KCNH2 WT inh 9.7, KCNH2 3.1 inh -16.0, TRPV1 PAM 4.0, ClpP mod 14.1µM* and p53 reactivation 1.2%.
`COc1cc2c(cc1OC)C(=O)Cc1ccc3c(c1CN(C)CC2)OCO3` gave TRPV1 ag -2.1, KCNH2 WT inh 19.7, KCNH2 3.1 inh 4.6, TRPV1 PAM 22.1, ClpP mod 0.6% and p53 reactivation -2.7%.
Screening Cc1ccc(N(CC(O)CN2CCCCC2)S(=O)(=O)c2ccc(C)cc2)cc1 (stereo not drawn) returned TRPV1 ag 0.2, KCNH2 WT inh -7.3, KCNH2 3.1 inh -99.1*, TRPV1 PAM -22.5 and p53 reactivation -0.5%.
Cc1ccc(N2C(N)=NC(N)=NC23CCCC3)c(C)c1 was read as TRPV1 ag 3.1, KCNH2 WT inh 0.0, KCNH2 3.1 inh -5.8, TRPV1 PAM -8.8, ClpP mod 28.2µM* and p53 reactivation -2.4%.
Cc1ccc(NC(=O)C2(C)CCN2C(=O)Cc2ccccc2Cl)cc1C (stereo not drawn) was read as ClpP mod -5.3%.
`CCc1nc2c(c(SC)nn2-c2ccccc2)c(N)c1C(=O)OC` gave TRPV1 ag 2.8, KCNH2 WT inh -19.2, KCNH2 3.1 inh -3.3, TRPV1 PAM 4.3, ClpP mod 31.6µM* and p53 reactivation -0.5%.
Screening CCOc1cc2[nH]c(=O)n(CCCCCC(=O)NC3CCCC3)c(=O)c2cc1OCC returned TRPV1 ag 1.4, KCNH2 WT inh -1.4, KCNH2 3.1 inh 6.3, TRPV1 PAM -8.0, ClpP mod 3.9% and p53 reactivation 2.0%.
`CCOCCCNC(=O)C1CCN(c2nn3cc(-c4ccc(F)cc4)nc3s2)CC1` gave ClpP mod 1.0%.
Screening CS(=O)(=O)n1nc(-c2cccnc2)nc1NCc1ccccc1 returned TRPV1 ag 0.4, KCNH2 WT inh -13.8, KCNH2 3.1 inh -7.6, TRPV1 PAM -8.6, ClpP mod 0.4% and p53 reactivation 0.6%.
Cc1ccc(C)c(N2CCN(C(=S)Nc3ccc4nc(N5CCN(C)CC5)cc(C)c4c3)CC2)c1 was read as TRPV1 ag -1.1, KCNH2 WT inh -114.6*, KCNH2 3.1 inh -89.5*, TRPV1 PAM 13.0, ClpP mod 3.2% and p53 reactivation 10.5%.
Cc1ccc(S(=O)(=O)Nc2cccc(C(=O)NC3CCN(Cc4ccccc4)CC3)c2)cc1F was read as TRPV1 ag 24.6, KCNH2 WT inh -39.2, KCNH2 3.1 inh -80.4*, TRPV1 PAM -7.4, ClpP mod -3.8% and p53 reactivation -2.6%.
CCCCn1c(=O)nc2n(-c3ccccc3)c3ccccc3cc-2c1=O was read as TRPV1 ag inconclusive, KCNH2 WT inh 23.6, KCNH2 3.1 inh -8.8, TRPV1 PAM -18.4, ClpP mod 25.1µM* and p53 reactivation -5.5%.
CCOc1ccccc1N(C)C(=O)Cn1cnc2onc(-c3ccc(F)cc3)c2c1=O was read as ClpP mod 2.3%.
For CCN(CC)S(=O)(=O)c1ccc(N2CCOCC2)c(NS(=O)(=O)c2ccc(C)c(C)c2)c1 the results were TRPV1 ag -0.8, KCNH2 WT inh 5.6, KCNH2 3.1 inh -94.1*, TRPV1 PAM 1.6, ClpP mod 0.5% and p53 reactivation -13.8%.
Screening Cc1ccc(S(=O)(=O)N2C(=O)c3cccc4cccc2c34)cc1 returned TRPV1 ag 7.2, KCNH2 3.1 inh 1.4, TRPV1 PAM 2.7, ClpP mod -9.1% and p53 reactivation 1.0%.
COc1cccc(-c2cc(C(=O)Nc3ccc(OC)c(OC)c3)no2)c1 was read as TRPV1 ag 8.3, KCNH2 WT inh -26.8, KCNH2 3.1 inh 13.0, TRPV1 PAM -9.0, ClpP mod 13.8% and p53 reactivation -0.8%.
`CCN(CC)CC(O)CN(c1ccccc1)S(=O)(=O)c1ccc2ccccc2c1` (stereo not drawn) gave TRPV1 ag 0.9, KCNH2 WT inh -89.4*, KCNH2 3.1 inh -105.7*, TRPV1 PAM inconclusive, ClpP mod -1.8% and p53 reactivation -6.2%.
Screening COc1cc2c(C#CCCO)c(-c3ccsc3)oc(=O)c2cc1OC returned KCNH2 WT inh -3.2, KCNH2 3.1 inh -21.3, ClpP mod 4.3% and p53 reactivation -8.2%.
Screening COc1ccc(CN2CCC(CO)(Cc3cccc(C(F)(F)F)c3)CC2)cc1Cn1cccn1 returned TRPV1 ag 11.3, KCNH2 WT inh -26.4, KCNH2 3.1 inh -83.5*, TRPV1 PAM -5.8, ClpP mod 1.9% and p53 reactivation -2.9%.
`CCOc1cc(OCC)cc(C(=O)N2CCC[C@H]2C(=O)N2CCC[C@H]2C(=O)N[C@@H](C)c2ccccc2)c1` gave ClpP mod -1.2%.
For COc1ccc(CNC(=O)Nc2cccc3ccccc23)cc1 the results were TRPV1 ag -8.0, KCNH2 WT inh 24.5, KCNH2 3.1 inh 3.8, TRPV1 PAM -15.4, ClpP mod 31.6µM* and p53 reactivation 3.4%.
`O=C(Nc1ccc(Cl)cc1)c1ccc(OCC2CCCO2)cc1` (stereo not drawn) gave TRPV1 ag 12.5, KCNH2 WT inh 1.2, KCNH2 3.1 inh -16.8, TRPV1 PAM 4.6, ClpP mod 14.1µM* and p53 reactivation 25.4%.
Screening CN(CC(=O)Nc1ccccc1Br)C(=O)c1ccc(COc2ccccc2)cc1 returned TRPV1 ag 6.0, KCNH2 WT inh -24.7, KCNH2 3.1 inh -16.4, TRPV1 PAM 1.7, ClpP mod 1.3% and p53 reactivation 10.5%.
CCCCc1cc(=O)oc2cc(OCc3nn[nH]n3)c(Cl)cc12 was read as TRPV1 ag 0.4, KCNH2 WT inh 0.6, KCNH2 3.1 inh 2.1, TRPV1 PAM -6.2, ClpP mod 28.2µM* and p53 reactivation 5.7%.
`CCc1ccccc1NC(=O)c1ccc2nc(C(C)C)oc2c1` gave ClpP mod -1.2%.
COc1cc(Cl)c(C)cc1NC(=O)CCCN1C(=O)CCC1=O was read as TRPV1 ag 0.6, KCNH2 WT inh -4.0, KCNH2 3.1 inh -9.3, TRPV1 PAM 2.7, ClpP mod 1.4% and p53 reactivation -1.7%.
OCc1ccc(-c2cccc3nccn23)cc1 was read as ClpP mod 4.6%.
Screening COc1ccc(-c2cnnn2-c2ccc(NC(=O)/C=C/c3ccc(OC)c(OC)c3)cc2)cc1 returned TRPV1 ag -4.1, KCNH2 WT inh -3.6, KCNH2 3.1 inh 3.3, TRPV1 PAM -9.2, ClpP mod inconclusive and p53 reactivation -11.9%.
Cc1c(SCCO)c(=O)[nH]c2cc3c(cc12)OCO3 was read as TRPV1 ag -2.5, KCNH2 WT inh -2.1, KCNH2 3.1 inh 0.6, TRPV1 PAM 8.3, ClpP mod 25.1µM* and p53 reactivation -2.0%.
Screening COc1cc(C(=O)Nc2ccc(-c3nc4ccccc4o3)c(O)c2)cc(OC)c1OC returned ClpP mod -0.6%.
Screening Cc1sc2ncnc(Sc3nnnn3-c3ccccc3)c2c1C returned TRPV1 ag 2.4, KCNH2 WT inh 10.6, KCNH2 3.1 inh -0.9, TRPV1 PAM 6.8, ClpP mod 31.6µM*! and p53 reactivation -22.2%.
